Measurements published in the supplement of paper PMC11732987, “Enantioselective OTUD7B fragment discovery through chemoproteomics screening and high-throughput optimisation” (Communications Chemistry, 2025).

Key:
Test in all cases: log2 ratio of Biotin-Ahx-Ub-VS probe labelling (fragment/DMSO); higher = less target engagement (more negative = stronger competition), active = hit call of the paper (q ≤ 0.05, log2 ratio ≤ -1)
Conditions in all cases: compound concentration: 200 uM; treatment time: 3 h
[1] = target: T1, USP42 (UniProt Q9H9J4)
T1 sequence (whole entry): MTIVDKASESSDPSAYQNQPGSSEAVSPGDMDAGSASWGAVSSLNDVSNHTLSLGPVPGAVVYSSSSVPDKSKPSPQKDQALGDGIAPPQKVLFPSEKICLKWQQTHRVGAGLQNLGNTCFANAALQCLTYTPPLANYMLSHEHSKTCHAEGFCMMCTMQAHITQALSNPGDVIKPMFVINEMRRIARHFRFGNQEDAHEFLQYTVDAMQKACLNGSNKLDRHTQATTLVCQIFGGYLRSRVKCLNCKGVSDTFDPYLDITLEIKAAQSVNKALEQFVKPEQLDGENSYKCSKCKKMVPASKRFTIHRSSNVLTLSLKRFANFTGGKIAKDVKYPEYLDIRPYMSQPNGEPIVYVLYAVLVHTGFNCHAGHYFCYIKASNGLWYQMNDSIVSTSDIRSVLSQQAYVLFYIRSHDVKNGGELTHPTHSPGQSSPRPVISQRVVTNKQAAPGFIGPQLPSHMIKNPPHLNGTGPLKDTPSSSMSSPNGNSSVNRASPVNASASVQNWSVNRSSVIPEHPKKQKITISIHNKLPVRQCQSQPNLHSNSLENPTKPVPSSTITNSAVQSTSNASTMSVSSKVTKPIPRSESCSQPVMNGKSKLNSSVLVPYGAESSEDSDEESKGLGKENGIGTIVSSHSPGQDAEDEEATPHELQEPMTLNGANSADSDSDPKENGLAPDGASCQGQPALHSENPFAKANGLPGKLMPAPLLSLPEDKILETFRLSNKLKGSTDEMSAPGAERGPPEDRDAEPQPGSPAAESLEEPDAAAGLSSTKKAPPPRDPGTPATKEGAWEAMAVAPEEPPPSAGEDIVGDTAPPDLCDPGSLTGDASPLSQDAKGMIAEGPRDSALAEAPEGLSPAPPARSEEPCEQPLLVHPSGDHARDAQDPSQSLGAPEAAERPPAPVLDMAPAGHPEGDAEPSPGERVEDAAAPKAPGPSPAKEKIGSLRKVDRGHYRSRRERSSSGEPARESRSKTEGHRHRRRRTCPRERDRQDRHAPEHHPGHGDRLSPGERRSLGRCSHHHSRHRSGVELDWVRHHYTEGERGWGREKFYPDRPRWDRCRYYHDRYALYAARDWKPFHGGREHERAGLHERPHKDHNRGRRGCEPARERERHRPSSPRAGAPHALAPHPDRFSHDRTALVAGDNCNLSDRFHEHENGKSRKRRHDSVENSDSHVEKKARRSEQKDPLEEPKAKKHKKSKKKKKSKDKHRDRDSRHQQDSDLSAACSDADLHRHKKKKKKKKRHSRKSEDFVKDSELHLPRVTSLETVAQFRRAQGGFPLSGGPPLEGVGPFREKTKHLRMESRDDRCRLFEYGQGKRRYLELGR
How it was run: (§1)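 Labelled DUBs from HEK293T lysate were NeutrAvidin-enriched, digested with LysC and trypsin, and run by diaPASEF LC-MS/MS. Before that, each 495 µg sample in Tris/CHAPS/IGEPAL buffer with protease inhibitors was treated in triplicate with fragment at 200 µM or vehicle for 3 h, then with Biotin-Ahx-Ub-VS at 0.5 µM final for 1 h. Values are average log2 ratios of fragment over vehicle by unpaired t-test, based on global-median-normalised Spectronaut label-free quantities from proteins with ≥2 unique peptides.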

[2] = target: USP46 (UniProt P62068)
How it was run: as §1

[3] = target: T2, USP47 (UniProt Q96K76)
T2 sequence (whole entry): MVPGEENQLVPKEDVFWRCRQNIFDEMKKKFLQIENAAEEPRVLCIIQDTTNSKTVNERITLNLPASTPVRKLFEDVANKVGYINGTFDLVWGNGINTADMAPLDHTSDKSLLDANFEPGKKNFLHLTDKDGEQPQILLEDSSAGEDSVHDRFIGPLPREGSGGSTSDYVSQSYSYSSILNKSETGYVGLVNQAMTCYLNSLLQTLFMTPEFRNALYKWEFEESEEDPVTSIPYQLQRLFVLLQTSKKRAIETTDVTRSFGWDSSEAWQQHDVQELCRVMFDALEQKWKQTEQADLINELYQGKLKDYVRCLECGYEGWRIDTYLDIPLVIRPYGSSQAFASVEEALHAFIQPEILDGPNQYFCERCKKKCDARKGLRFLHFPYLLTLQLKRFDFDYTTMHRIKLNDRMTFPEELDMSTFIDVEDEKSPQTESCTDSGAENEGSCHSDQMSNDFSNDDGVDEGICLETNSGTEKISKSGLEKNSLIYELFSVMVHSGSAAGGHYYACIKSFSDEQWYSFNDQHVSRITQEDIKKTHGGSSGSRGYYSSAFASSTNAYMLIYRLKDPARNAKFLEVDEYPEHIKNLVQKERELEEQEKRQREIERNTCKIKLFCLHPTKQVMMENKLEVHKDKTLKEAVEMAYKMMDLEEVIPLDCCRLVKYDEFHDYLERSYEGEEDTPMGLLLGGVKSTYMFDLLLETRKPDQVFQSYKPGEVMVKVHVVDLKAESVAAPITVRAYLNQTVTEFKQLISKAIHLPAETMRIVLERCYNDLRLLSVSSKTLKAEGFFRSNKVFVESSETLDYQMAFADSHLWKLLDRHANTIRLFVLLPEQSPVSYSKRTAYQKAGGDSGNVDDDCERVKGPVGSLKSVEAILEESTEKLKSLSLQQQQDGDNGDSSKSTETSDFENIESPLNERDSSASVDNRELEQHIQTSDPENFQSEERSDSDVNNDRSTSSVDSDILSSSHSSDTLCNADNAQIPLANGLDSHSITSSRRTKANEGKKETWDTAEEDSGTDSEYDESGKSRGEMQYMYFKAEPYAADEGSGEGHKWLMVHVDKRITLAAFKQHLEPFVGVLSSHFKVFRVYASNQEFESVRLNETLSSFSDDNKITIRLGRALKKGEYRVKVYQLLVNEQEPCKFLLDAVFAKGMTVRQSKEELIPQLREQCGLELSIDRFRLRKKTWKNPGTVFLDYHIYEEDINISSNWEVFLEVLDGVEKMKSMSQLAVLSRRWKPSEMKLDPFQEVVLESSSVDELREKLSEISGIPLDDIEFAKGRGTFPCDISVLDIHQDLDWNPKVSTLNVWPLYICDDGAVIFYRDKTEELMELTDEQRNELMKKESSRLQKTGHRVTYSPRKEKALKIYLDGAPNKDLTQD
How it was run: as §1

[4] = target: T3, USP48 (UniProt Q86UV5)
T3 sequence (whole entry): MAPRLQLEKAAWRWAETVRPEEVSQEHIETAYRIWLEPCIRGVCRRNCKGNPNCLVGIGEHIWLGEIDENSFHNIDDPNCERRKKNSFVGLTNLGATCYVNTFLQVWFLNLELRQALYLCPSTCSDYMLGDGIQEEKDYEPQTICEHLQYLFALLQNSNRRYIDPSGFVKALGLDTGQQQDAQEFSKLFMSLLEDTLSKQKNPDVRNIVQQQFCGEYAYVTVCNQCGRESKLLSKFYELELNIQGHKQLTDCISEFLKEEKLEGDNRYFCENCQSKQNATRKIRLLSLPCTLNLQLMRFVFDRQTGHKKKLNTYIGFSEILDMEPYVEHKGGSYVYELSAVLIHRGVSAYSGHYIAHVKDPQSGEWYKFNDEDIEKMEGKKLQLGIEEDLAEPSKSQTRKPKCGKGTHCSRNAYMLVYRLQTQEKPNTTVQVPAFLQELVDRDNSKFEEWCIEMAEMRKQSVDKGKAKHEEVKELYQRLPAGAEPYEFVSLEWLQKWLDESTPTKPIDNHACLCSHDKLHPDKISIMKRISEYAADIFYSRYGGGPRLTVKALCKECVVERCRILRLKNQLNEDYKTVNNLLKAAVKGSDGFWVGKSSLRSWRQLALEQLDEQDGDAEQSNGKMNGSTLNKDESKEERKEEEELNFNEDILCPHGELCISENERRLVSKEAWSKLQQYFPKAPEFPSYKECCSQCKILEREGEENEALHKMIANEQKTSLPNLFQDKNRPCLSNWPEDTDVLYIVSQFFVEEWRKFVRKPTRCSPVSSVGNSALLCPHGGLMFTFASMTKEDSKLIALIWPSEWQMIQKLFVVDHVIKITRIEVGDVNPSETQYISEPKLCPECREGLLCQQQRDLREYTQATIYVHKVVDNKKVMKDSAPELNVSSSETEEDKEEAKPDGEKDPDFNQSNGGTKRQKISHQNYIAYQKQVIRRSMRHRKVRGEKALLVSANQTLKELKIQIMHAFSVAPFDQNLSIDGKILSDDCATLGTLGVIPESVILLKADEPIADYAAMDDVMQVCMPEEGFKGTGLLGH
How it was run: as §1

[5] = target: T4, USP5 (UniProt P45974)
T4 sequence (whole entry): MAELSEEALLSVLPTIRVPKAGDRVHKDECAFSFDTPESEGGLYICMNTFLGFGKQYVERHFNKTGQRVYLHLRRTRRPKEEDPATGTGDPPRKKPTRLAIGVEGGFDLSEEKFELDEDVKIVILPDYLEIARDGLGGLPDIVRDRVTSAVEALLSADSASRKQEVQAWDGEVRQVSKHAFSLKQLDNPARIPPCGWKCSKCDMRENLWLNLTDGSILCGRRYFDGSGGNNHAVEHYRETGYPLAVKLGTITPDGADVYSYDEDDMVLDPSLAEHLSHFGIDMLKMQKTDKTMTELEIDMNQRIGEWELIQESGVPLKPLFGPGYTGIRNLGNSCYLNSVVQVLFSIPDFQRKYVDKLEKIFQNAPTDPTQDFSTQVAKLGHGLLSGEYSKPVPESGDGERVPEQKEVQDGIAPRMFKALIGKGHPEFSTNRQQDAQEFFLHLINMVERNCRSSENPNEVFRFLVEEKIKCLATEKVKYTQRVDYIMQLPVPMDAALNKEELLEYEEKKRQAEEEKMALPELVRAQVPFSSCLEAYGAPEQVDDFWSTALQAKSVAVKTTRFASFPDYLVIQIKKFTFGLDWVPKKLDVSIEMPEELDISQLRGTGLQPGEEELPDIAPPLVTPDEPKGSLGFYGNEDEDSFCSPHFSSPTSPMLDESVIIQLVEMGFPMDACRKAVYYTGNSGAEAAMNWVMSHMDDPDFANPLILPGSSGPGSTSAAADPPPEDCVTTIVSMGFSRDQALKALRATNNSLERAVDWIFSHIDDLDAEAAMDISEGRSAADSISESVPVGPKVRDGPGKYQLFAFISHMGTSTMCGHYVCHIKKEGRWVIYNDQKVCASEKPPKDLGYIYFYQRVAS
How it was run: as §1

[6] = target: USP54 (UniProt Q70EL1)
How it was run: as §1

[7] = target: USP7 (UniProt Q93009)
How it was run: as §1

[8] = target: T5, USP8 (UniProt P40818)
T5 sequence (whole entry): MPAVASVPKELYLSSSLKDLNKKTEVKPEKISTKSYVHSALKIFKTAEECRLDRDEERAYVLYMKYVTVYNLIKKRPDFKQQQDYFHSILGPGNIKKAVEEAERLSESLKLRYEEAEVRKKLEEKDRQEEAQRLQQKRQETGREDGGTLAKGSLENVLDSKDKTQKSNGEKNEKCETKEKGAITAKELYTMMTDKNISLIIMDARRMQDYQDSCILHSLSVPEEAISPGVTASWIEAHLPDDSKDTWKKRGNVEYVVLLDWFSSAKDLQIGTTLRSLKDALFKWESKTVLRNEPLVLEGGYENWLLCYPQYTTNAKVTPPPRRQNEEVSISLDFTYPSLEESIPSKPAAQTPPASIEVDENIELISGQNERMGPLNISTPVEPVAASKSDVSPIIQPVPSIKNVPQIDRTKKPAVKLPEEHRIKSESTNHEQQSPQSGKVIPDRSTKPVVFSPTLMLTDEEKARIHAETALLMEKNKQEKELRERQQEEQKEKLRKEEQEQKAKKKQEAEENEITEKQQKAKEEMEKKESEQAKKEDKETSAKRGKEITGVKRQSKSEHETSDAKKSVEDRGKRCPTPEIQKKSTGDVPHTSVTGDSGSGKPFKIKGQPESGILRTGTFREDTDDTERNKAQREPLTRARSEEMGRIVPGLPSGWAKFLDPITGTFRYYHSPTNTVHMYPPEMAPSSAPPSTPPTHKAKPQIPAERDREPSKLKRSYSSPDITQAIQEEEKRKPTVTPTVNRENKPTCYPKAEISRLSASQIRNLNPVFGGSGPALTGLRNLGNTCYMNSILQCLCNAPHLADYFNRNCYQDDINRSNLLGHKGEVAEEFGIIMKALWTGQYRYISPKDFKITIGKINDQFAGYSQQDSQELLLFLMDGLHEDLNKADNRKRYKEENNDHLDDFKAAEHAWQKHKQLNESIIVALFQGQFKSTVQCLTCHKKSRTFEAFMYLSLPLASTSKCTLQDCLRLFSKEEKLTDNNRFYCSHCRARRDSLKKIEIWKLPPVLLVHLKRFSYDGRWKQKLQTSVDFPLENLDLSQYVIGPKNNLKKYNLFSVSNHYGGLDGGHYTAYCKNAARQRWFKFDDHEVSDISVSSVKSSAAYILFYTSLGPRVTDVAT
How it was run: as §1

Measured: log2 ratio of Biotin-Ahx-Ub-VS probe labelling

Chain of USP7 (Q93009 whole entry, looked up): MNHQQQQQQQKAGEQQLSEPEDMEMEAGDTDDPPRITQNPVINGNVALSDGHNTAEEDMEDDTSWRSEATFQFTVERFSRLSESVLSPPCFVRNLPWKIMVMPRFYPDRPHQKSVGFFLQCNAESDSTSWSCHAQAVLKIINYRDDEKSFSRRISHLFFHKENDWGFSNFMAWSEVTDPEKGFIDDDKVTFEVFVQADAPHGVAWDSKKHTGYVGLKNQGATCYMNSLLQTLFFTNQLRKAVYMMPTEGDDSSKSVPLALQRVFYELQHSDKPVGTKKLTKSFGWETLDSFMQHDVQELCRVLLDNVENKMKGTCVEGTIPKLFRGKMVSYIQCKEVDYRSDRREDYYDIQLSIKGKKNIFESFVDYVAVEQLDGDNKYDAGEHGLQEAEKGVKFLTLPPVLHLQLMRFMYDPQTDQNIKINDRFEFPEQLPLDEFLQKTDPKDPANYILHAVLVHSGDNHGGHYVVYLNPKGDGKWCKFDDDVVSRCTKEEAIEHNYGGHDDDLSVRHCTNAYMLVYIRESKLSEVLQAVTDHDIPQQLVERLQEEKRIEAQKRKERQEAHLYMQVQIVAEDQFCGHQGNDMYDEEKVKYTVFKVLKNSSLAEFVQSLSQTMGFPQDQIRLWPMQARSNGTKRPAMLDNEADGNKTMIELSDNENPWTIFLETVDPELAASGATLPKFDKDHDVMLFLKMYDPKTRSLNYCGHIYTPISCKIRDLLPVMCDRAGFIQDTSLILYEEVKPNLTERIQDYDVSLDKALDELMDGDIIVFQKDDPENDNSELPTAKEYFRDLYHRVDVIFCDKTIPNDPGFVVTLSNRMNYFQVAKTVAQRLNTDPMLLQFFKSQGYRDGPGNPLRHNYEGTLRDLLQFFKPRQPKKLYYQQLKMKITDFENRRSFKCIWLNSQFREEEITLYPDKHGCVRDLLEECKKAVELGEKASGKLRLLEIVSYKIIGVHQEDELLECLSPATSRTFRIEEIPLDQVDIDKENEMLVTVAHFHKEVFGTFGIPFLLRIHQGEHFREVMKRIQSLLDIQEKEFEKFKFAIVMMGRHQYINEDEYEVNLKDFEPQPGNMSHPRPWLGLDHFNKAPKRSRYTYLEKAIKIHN
Chain of USP54 (Q70EL1 whole entry): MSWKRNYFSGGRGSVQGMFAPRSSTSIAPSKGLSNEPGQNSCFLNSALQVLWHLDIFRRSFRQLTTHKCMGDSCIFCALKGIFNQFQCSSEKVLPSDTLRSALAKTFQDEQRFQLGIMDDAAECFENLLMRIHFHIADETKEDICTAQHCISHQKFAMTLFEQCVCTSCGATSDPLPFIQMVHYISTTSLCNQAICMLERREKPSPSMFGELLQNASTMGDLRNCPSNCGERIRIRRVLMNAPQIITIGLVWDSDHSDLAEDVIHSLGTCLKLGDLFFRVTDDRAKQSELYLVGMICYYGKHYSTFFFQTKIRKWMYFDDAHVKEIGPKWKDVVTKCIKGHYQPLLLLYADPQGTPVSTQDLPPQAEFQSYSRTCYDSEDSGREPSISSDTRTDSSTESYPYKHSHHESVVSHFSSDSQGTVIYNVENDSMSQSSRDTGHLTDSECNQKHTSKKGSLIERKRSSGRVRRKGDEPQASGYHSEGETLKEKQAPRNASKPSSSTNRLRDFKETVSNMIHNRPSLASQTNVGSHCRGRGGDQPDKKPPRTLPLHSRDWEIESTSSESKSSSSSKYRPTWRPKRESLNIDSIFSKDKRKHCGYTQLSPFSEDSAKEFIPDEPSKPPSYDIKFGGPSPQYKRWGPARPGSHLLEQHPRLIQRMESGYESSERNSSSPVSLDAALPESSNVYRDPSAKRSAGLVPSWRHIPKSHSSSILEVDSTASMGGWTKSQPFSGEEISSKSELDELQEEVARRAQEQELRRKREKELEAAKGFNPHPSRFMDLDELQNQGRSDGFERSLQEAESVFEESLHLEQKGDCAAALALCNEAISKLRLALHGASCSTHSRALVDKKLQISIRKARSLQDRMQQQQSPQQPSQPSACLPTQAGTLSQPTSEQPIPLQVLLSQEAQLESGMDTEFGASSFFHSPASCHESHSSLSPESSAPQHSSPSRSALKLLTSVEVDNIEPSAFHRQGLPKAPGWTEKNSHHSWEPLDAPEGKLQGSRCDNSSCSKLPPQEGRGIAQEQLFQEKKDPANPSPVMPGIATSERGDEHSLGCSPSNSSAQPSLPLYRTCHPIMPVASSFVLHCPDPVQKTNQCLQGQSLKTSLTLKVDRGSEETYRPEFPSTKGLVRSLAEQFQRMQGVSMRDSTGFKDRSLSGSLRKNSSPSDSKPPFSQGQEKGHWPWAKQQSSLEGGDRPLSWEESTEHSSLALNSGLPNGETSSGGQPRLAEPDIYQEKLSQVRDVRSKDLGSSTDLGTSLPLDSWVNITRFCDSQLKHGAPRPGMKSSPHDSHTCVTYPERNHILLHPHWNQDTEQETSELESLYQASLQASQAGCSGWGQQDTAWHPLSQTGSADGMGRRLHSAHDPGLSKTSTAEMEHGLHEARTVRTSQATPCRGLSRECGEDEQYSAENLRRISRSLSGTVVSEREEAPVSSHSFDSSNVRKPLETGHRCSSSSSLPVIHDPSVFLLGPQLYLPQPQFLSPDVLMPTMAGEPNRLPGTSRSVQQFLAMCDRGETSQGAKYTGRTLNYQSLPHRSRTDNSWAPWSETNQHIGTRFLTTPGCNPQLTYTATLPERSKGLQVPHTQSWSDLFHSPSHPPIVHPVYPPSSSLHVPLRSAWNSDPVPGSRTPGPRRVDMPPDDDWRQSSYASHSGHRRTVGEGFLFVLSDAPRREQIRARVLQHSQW
Chain of USP46 (P62068 whole entry): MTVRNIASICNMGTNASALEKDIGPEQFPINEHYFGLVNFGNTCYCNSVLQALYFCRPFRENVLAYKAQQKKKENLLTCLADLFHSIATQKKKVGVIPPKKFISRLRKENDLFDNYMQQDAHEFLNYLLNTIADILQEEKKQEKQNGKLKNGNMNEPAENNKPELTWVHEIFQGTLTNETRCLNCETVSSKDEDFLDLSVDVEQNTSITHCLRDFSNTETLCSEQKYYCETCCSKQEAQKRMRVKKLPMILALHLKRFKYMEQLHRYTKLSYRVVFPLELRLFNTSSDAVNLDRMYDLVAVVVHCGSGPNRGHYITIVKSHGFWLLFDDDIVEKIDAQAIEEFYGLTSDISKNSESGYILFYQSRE

O=C(CCl)N1CCN(c2nc3ccccc3o2)CC1
active: [7] -1.99
inactive: [1] 0.952 | [2] -0.372 | [3] -0.362 | [4] -0.829 | [5] -0.993 | [6] -0.173 | [8] -0.223
